Assay results published in the antibiotic and cytotoxicity screens of Wong et al. (2023).
The campaign covered roughly 39,000 compounds. About 3,300 (8.5%) were called active. Many of the other results were omitted from the sample, so actives are more common in it than they were.

Test system: HepG2
Test: cytotoxicity call (relative viability < 0.9)
Conditions: 10 µM

SMILES	cytotoxicity call
CNC[C@H]1OCCCC[C@@H](C)Oc2ccc(NC(=O)Nc3ccc(C(F)(F)F)cc3)cc2C(=O)N([C@@H](C)CO)C[C@H]1C	inactive
C[C@H](CO)N1C[C@H](C)[C@@H](CN(C)C(=O)Nc2ccccc2)OCCCC[C@H](C)Oc2ccc(NS(=O)(=O)c3ccc(F)cc3)cc2C1=O	inactive
Nc1nnc([C@H]2CCCO2)o1	inactive
CC(=O)Nc1nnc(S(N)(=O)=O)s1	inactive
CCCNC(=O)N1C[C@H](O)COC[C@H]2O[C@@H](CC(=O)NCCCN3CCOCC3)CC[C@@H]21	inactive
C=CCNc1ncnc2c1cnn2C	inactive
COc1cccc(C(=O)Nc2ccc3c(c2)C(=O)N(C)[C@H]2CC[C@H](CC(=O)NCC4CC4)O[C@@H]2CO3)c1	inactive
C[C@@H]1CN([C@@H](C)CO)S(=O)(=O)c2ccc(C#C[C@@H](C)O)cc2O[C@@H]1CN(C)C(=O)c1ccccc1	inactive
C[C@@H]1CN([C@@H](C)CO)C(=O)Cc2cc(NC(=O)Cn3cnnn3)ccc2O[C@@H]1CN(C)C(=O)Nc1ccc2c(c1)OCO2	inactive
CCN(CC)CCNC(C(=O)OCCC(C)C)c1ccccc1.Cl.Cl (configuration not stated)	inactive
Cc1ccc(S(=O)(=O)N2CCO[C@@H]2CNC(=O)C(=O)NCc2ccccn2)cc1	inactive
C[C@@H]1CCCCO[C@@H](CN(C)CC2CCCCC2)[C@H](C)CN([C@@H](C)CO)C(=O)c2cc(NC(=O)C3CCCCC3)ccc2O1	inactive
O=C(C[C@H]1CC[C@H]2[C@@H](COC[C@H](O)CN2S(=O)(=O)c2cccc(Cl)c2)O1)NCCCN1CCOCC1	inactive
Cc1noc(C)c1S(=O)(=O)Nc1ccc2c(c1)C(=O)N([C@H](C)CO)C[C@H](C)[C@@H](CN(C)C(=O)Nc1cccc3ccccc13)OCCCC[C@H](C)O2	active
C[C@@H]1CN([C@@H](C)CO)S(=O)(=O)c2ccc(C#CC3CCCCC3)cc2O[C@@H]1CN(C)C(=O)Cc1ccncc1	inactive
C[C@H]1CN([C@@H](C)CO)C(=O)Cc2cc(NC(=O)CCC(F)(F)F)ccc2O[C@H]1CN(C)Cc1ccc(C(=O)Nc2ccccc2N)cc1	active
CC(C)NC(=O)N(C)C[C@H]1OCCCC[C@@H](C)Oc2ccc(NC(=O)Nc3ccc(C(F)(F)F)cc3)cc2C(=O)N([C@H](C)CO)C[C@@H]1C	inactive
CCS(=O)(=O)Nc1ccc2c(c1)C(=O)N(C)[C@@H]1CC[C@@H](CC(=O)NCc3ccccc3F)O[C@H]1CO2	inactive
CC[C@@H](Sc1n[nH]c(=O)[nH]c1=O)C(=O)O	inactive
C[C@H](CO)N1C[C@H](C)[C@H](CN(C)S(=O)(=O)c2ccccc2F)Oc2ncc(C#Cc3ccncc3)cc2C1=O	active
COc1ccc2c(-c3ccc(Cl)cc3)c(C)oc2c1	active
C[C@@H]1CN([C@H](C)CO)C(=O)Cc2cc(NC(=O)Cc3ccccc3)ccc2O[C@@H]1CN(C)Cc1ccc(-c2ccccc2)cc1	active

SMILES	cytotoxicity call
Cc1ccc(S(=O)(=O)N2C[C@H](O)COC[C@H]3O[C@H](CC(=O)NCc4ccc(Cl)c(Cl)c4)CC[C@@H]32)cc1	inactive
C[C@H](CO)N1C[C@H](C)[C@H](CN(C)C(=O)Nc2ccc(F)cc2)OCCCC[C@H](C)Oc2ccc(NC(=O)C3CCCCC3)cc2C1=O	inactive
COc1ccc(C#Cc2ccc3c(c2)[C@]2(C(=O)N3)[C@H](c3ccccc3OCCO)N3[C@H](c4ccccc4)[C@H](c4ccccc4)OC(=O)[C@H]3[C@@H]2C(=O)NC[C@H](O)c2ccccc2)cc1	active
COCC(=O)Nc1ccc2c(c1)C(=O)N(C)C[C@@H](OC)[C@H](C)CN(C(=O)Cc1ccccn1)[C@@H](C)CO2	inactive
COc1ccc(COCC23Oc4ccccc4[C@H]([C@H]2CO[Si](C)(C)C(C)(C)C)n2c(c4ccccc4c(-c4ccccc4)c2=O)N3C)cc1	active
C[C@@H]1CN([C@@H](C)CO)C(=O)c2cccc(NS(=O)(=O)c3ccccc3)c2O[C@@H]1CN(C)Cc1ccncc1	inactive
COC(=O)[C@H](Cc1ccccc1)N1CC2=C[C@H](C3CC3)n3c(=O)n(C)c(=O)n3[C@@H]2[C@H]1[C@H](O)Cc1ccccc1	inactive
C[C@@H]1CN([C@H](C)CO)C(=O)Cc2cc(NC(=O)Nc3cccc4ccccc34)ccc2O[C@@H]1CN(C)Cc1ccc(C(=O)Nc2ccccc2N)cc1	inactive
CCS(=O)(=O)N1C[C@]2(CCN(CC2)C(=O)Nc2c(noc2C)C)c2c(n(c3cc(ccc23)OC)C)[C@@H]1CO	inactive
C[C@H](CO)N1C[C@H](C)[C@H](CN(C)Cc2ccncc2)Oc2ccc(NS(=O)(=O)c3ccc(F)cc3)cc2CC1=O	inactive
CN(C)CCN1C(=O)CO[C@H]2CN(C(=O)NCc3cccnc3)C[C@@H]21	inactive
Cc1cc(=O)nc(SCC(N)=O)[nH]1	active
CC(COc1ccccc1)N(CCCl)Cc1ccccc1.Cl (configuration not stated)	inactive
O=C(O)[C@@H]1CCCCN1	inactive
C[C@H](CO)N1C[C@H](C)[C@@H](CN(C)Cc2ccc(C(=O)Nc3ccccc3N)cc2)Oc2c(NS(=O)(=O)c3ccc(Cl)cc3)cccc2C1=O	inactive
COc1ccc2c3c([nH]c2c1)[C@@H](CO)N(C[C@]13CCN(CC1)CC1CCCCC1)C(=O)Nc1c(noc1C)C	inactive
CC(C)(C)OC(=O)Nc1cccc([C@@H]2CC(=O)N(C(=O)OCc3ccccc3)[C@@H]2C(=O)Nc2cccc3cccnc23)c1	inactive
C[C@H](CO)N1C[C@H](C)[C@H](CN(C)C(=O)Nc2ccc(C(F)(F)F)cc2)Oc2ccc(NC(=O)NC3CCCCC3)cc2C1=O	active
C[C@H](CO)N1C[C@H](C)[C@H](CN(C)C(=O)CN2CCOCC2)Oc2ncc(/C=C/c3ccccc3)cc2C1=O	inactive
O=[N+]([O-])c1ccc(/C=C/CN(C/C=C/c2ccc([N+](=O)[O-])cc2)CCNS(=O)(=O)c2cccc3cnccc23)cc1	inactive
COc1ccc(S(=O)(=O)Nc2ccc3c(c2)C(=O)N([C@H](C)CO)C[C@@H](C)[C@@H](CN(C)C(=O)Nc2cccc4ccccc24)O3)cc1	inactive
CC(C)NC(=O)Nc1ccc2c(c1)C(=O)N([C@@H](C)CO)C[C@@H](C)[C@H](CN(C)C(=O)Nc1ccc(F)cc1)OCCCC[C@H](C)O2	inactive
